According to PubChem BioAssay:
Inconclusive results are not listed. Activity calls are given as the source filed them.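 Rule for the calls, unless noted: active = viability at or below 27.92% in each of two runs, the all-compound median minus 4 SD; inconclusive = no clear call, values can overlap the other calls; inactive = the rest.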

Assay: viability of PTEN-null HCT116 cells – cell-based, HCT116 clonal line, CellTiter-Glo, pilot screen (AID 824);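 note: 0% = 20 µM Hyamine control and 100% = vehicle cell control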
Details: HCT116 PTEN-deleted viability, 60 h, at 10 µM, active compounds read low

Compound | viability
CC(=O)Nc1ccc(S(=O)(=O)NCc2ccc3c(c2)cc(C)n3C)cc1 | 99.2% (inactive)
CCOc1ccc(N(CC(=O)Nc2ccccc2)S(C)(=O)=O)cc1 | 97.4% (inactive)
O=C1NCC2=C1C(c1ccc(Br)cc1)Nc1ccccc1N2 (stereo not given) | 96.1% (inactive)
COc1ccccc1C(=O)NC(CCSC)C(=O)NCC(c1ccco1)N(C)C (stereo not given) | 89.5% (inactive)
COC(=O)c1ccc(-c2nc(-c3ccc(Br)o3)no2)cc1 | 87.4% (inactive)
CCOc1ccc(C2CC(c3ccc(OC)cc3)n3ncnc3N2)cc1 (stereo not given) | 99% (inactive)
O=C(NCC(c1ccc(F)cc1)N1CCOCC1)c1ccc(Br)o1 (stereo not given) | 81.8% (inactive)
Cc1noc(C)c1S(=O)(=O)N(CC(=O)N1CCCC1)c1ccc(C(C)C)cc1 | 83% (inactive)
O=C(CSc1nc2c(c(=O)n1-c1ccc(Cl)cc1)SCC2)Nc1nccs1 | 78.4% (inactive)
CCOc1ccc(C2CC(c3ccc(CC)cc3)n3nc(N)nc3N2)cc1 (stereo not given) | 83.5% (inactive)
COC(=O)CSc1nc(C)cc(Oc2ccccc2)n1 | 95.8% (inactive)
CCCN(CCC)C(=O)CCS(=O)(=O)c1cccc2nsnc12 | 98.2% (inactive)
O=C(NC1CCCC1)C1c2ccccc2C(=O)N1CCCN1CCOCC1 (stereo not given) | 98.4% (inactive)
CCCCCOC(=O)NCC(O)c1ccccc1 (stereo not given) | 95.5% (inactive)
Cc1cc(C)c2c(=O)n(CC(=O)N3CCC(N4CCCCC4)CC3)sc2n1 | 16.2% (active)
Cn1c(=O)c2cc(NCc3ccccc3)nnc2n(C)c1=O | 58.8% (inactive)
COC(=O)C1=CNC=C(C(=O)OC)C1c1ccc(C(=O)OC)cc1 | 98.3% (inactive)
CC(O)c1cccc(NC(=O)CCC(=O)O)c1 (stereo not given) | 95.4% (inactive)
CCSc1nnc(NC(=O)c2cc3c(s2)CCCC3)s1 | 60.2% (inactive)
CC(CCc1ccco1)NC(=O)c1cc2c(-c3ccccc3F)nn(C)c2s1 (stereo not given) | 78.7% (inactive)

Compound | viability
COc1ccc(CNC(=O)c2ccc3c(c2)N(C)C(=O)CS3=O)cc1 (stereo not given) | 97.3% (inactive)
Cc1ccc(OCCN2CCCCCC2)c(C)c1 | 70.4% (inactive)
C(=N\c1nccs1)/c1cccnc1 | 100% (inactive)
Cc1ccc(S(=O)(=O)CCc2nc3ccccc3n2CCC#N)cc1 | 18.7% (active)
CCOC(=O)CC1C(=O)NCCN1Cc1cccc(OC)c1 (stereo not given) | 108% (inactive)
COc1ccc(-c2cc(C(F)(F)F)n3nc(C)cc3n2)cc1 | 87% (inactive)
Cn1c(=O)[nH]c(=O)c2c1nc(N1CCCCC1)n2CCSc1nc2ccccc2o1 | 92.4% (inactive)
O=C(CN1C(=O)c2ccccc2S1(=O)=O)NC1CCCCCC1 | 101% (inactive)
CC(C)n1c(=O)[nH]c2ccccc21 | 89.8% (inactive)
O=C(O)C1C2C=CC3(CN(C/C=C/c4ccccc4)C(=O)C13)O2 (stereo not given) | 100% (inactive)
CCCn1nc2ccccc2c1P(=N)(N1CCOCC1)N1CCOCC1 | 96.8% (inactive)
CCOc1ccc(C2N(c3ccc(F)cc3)C(=O)C3CCCN32)cc1 (stereo not given) | 91.2% (inactive)
COc1ccc(-n2c(C)nc3c(cnn3-c3ccc(C)c(C)c3)c2=O)cc1 | 79% (inactive)
CCSCCOC(=O)C1=C(C)NC(=O)NC1c1cccc(OC)c1OC (stereo not given) | 96.9% (inactive)
CCOc1ccc(NC(=O)CSc2nc3c(c(=O)n2-c2ccccc2OC)SCC3)cc1 | 82.5% (inactive)
CCOc1ccccc1N1C(=O)c2cccnc2C1=O | 98.7% (inactive)
CCOc1ccc(-n2c(SCC(=O)NCc3ccco3)nc3c(c2=O)SCC3)cc1 | 98.4% (inactive)
Cc1ccc(-c2nnc3n2N=C(c2ccccc2)CS3)cc1 | 96.9% (inactive)
Cc1cc(N2CCCC2)n2nc(C)nc2n1 | 101% (inactive)
CS(=O)(=O)c1ccc(N)cc1 | 88.9% (inactive)

Assay: RAM pathway blockade in budding yeast – dse1pr::URA3 reporter, 5-FOA selection, pilot screen (AID 869;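 active = inhibition over a set limit, the all-compound mean plus 3 SD, in both replicate runs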;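 note: 0% = DMSO wells with no growth and 100% = 10 µM 1-NA-PP1 with full growth; RAM network block rescues cells from 5-FOA so hits raise OD615 growth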)
Details: S. cerevisiae dse1pr::URA3 5-FOA growth, OD615, 2 d; at 10 µM; active compounds read high; strain carries analog-sensitive mutant Cbk1 kinase

Compound | inhibition
CC(=O)Nc1ccc(S(=O)(=O)NCc2ccc3c(c2)cc(C)n3C)cc1 | 3.49% (inactive)
CCOc1ccc(N(CC(=O)Nc2ccccc2)S(C)(=O)=O)cc1 | -0.325% (inactive)
O=C1NCC2=C1C(c1ccc(Br)cc1)Nc1ccccc1N2 (stereo not given) | -0.645% (inactive)
COc1ccccc1C(=O)NC(CCSC)C(=O)NCC(c1ccco1)N(C)C (stereo not given) | 1.89% (inactive)
COC(=O)c1ccc(-c2nc(-c3ccc(Br)o3)no2)cc1 | 2.63% (inactive)
CCOc1ccc(C2CC(c3ccc(OC)cc3)n3ncnc3N2)cc1 (stereo not given) | -0.22% (inactive)
O=C(NCC(c1ccc(F)cc1)N1CCOCC1)c1ccc(Br)o1 (stereo not given) | 2.88% (inactive)
Cc1noc(C)c1S(=O)(=O)N(CC(=O)N1CCCC1)c1ccc(C(C)C)cc1 | 0.4% (inactive)
O=C(CSc1nc2c(c(=O)n1-c1ccc(Cl)cc1)SCC2)Nc1nccs1 | 3.08% (inactive)
CCOc1ccc(C2CC(c3ccc(CC)cc3)n3nc(N)nc3N2)cc1 (stereo not given) | 1.54% (inactive)
COC(=O)CSc1nc(C)cc(Oc2ccccc2)n1 | 1.48% (inactive)
CCCN(CCC)C(=O)CCS(=O)(=O)c1cccc2nsnc12 | 1.15% (inactive)
O=C(NC1CCCC1)C1c2ccccc2C(=O)N1CCCN1CCOCC1 (stereo not given) | 1.2% (inactive)
CCCCCOC(=O)NCC(O)c1ccccc1 (stereo not given) | 2.22% (inactive)
Cc1cc(C)c2c(=O)n(CC(=O)N3CCC(N4CCCCC4)CC3)sc2n1 | 2.08% (inactive)
Cn1c(=O)c2cc(NCc3ccccc3)nnc2n(C)c1=O | 0.38% (inactive)
COC(=O)C1=CNC=C(C(=O)OC)C1c1ccc(C(=O)OC)cc1 | 0.165% (inactive)
CC(O)c1cccc(NC(=O)CCC(=O)O)c1 (stereo not given) | 1.97% (inactive)
CCSc1nnc(NC(=O)c2cc3c(s2)CCCC3)s1 | 2% (inactive)
CC(CCc1ccco1)NC(=O)c1cc2c(-c3ccccc3F)nn(C)c2s1 (stereo not given) | 1.15% (inactive)

Compound | inhibition
COc1ccc(CNC(=O)c2ccc3c(c2)N(C)C(=O)CS3=O)cc1 (stereo not given) | 1.41% (inactive)
Cc1ccc(OCCN2CCCCCC2)c(C)c1 | 1.21% (inactive)
C(=N\c1nccs1)/c1cccnc1 | 0.235% (inactive)
Cc1ccc(S(=O)(=O)CCc2nc3ccccc3n2CCC#N)cc1 | 0.995% (inactive)
CCOC(=O)CC1C(=O)NCCN1Cc1cccc(OC)c1 (stereo not given) | 0.17% (inactive)
COc1ccc(-c2cc(C(F)(F)F)n3nc(C)cc3n2)cc1 | 2% (inactive)
Cn1c(=O)[nH]c(=O)c2c1nc(N1CCCCC1)n2CCSc1nc2ccccc2o1 | 1.11% (inactive)
O=C(CN1C(=O)c2ccccc2S1(=O)=O)NC1CCCCCC1 | 0.355% (inactive)
CC(C)n1c(=O)[nH]c2ccccc21 | 0.575% (inactive)
O=C(O)C1C2C=CC3(CN(C/C=C/c4ccccc4)C(=O)C13)O2 (stereo not given) | 1.28% (inactive)
CCCn1nc2ccccc2c1P(=N)(N1CCOCC1)N1CCOCC1 | 2.04% (inactive)
CCOc1ccc(C2N(c3ccc(F)cc3)C(=O)C3CCCN32)cc1 (stereo not given) | 2.38% (inactive)
COc1ccc(-n2c(C)nc3c(cnn3-c3ccc(C)c(C)c3)c2=O)cc1 | 2.09% (inactive)
CCSCCOC(=O)C1=C(C)NC(=O)NC1c1cccc(OC)c1OC (stereo not given) | 0.96% (inactive)
CCOc1ccc(NC(=O)CSc2nc3c(c(=O)n2-c2ccccc2OC)SCC3)cc1 | 0.805% (inactive)
CCOc1ccccc1N1C(=O)c2cccnc2C1=O | 1.04% (inactive)
CCOc1ccc(-n2c(SCC(=O)NCc3ccco3)nc3c(c2=O)SCC3)cc1 | 3.37% (inactive)
Cc1ccc(-c2nnc3n2N=C(c2ccccc2)CS3)cc1 | 3.56% (inactive)
Cc1cc(N2CCCC2)n2nc(C)nc2n1 | 1.88% (inactive)
CS(=O)(=O)c1ccc(N)cc1 | 2.72% (inactive)
